Bioassay records deposited in PubChem BioAssay by National Center for Advancing Translational Sciences (NCATS).
Sampled rows, rich in hits. Any-hit rate of the full collection: about 19%.
TDP1 cell noCPT – qHTS for Inhibitors of human tyrosyl-DNA phosphodiesterase 1 (TDP1): qHTS in cells in absence of CPT | DT40 Tdp1-/- hTDP1 cells, no CPT, ATP luminescence, 48 h | Potency, µM (highest dose often 46.2 µM), for the others: at the top dose activity change, negative = growth inhibition, usual class: inhibitors | 420,000 compounds, 15% hits | AID 686978, 2013; note: nearly all actives have a fitted effect of over 55% in size
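No-CPT arm: Tdp1-/-;hTDP1 DT40 cells (400/well) plus compounds, incubated ≥48 hr at 37 °C. Readout CellTiter-Glo luminescence.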
KB-V1 MDR tox – kills drug-selected multidrug resistant KB-V1 cells; Potency, µM (series often up to 46.1 µM), actives largely listed as cytotoxic; 400,000 compounds, 3.4% hits; KB-V1 MDR cells viability, CellTiter-Glo, 72 h; note: nearly all actives have a fitted effect of over 60% in size
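qHTS viability screen in drug-selected KB-V1 MDR cells: 72 h compound treatment at 37 degrees C, ATP luminescence end point.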
HT1080-NT tox – kills 2HG-producing HT-1080-NT fibrosarcoma cells; HT-1080-NT fibrosarcoma viability, CellTiter-Glo ATP luminescence, 48 h; Potency, µM (top dose mostly 46.1 µM), without a hit: top-dose activity, negative = less viability, most hits filed as cytotoxic; 360,000 compounds, 1.6% hits; AID 686970;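 note: NT is the 2HG producing partner of a matched IDH1 knockdown line; 0% = DMSO-treated cells and -100% = media-only wells without cells; nearly all actives have a fitted effect of over 55% in size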
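Luminescent CellTiter-Glo readout after 48 hours of compound exposure at 37 degrees C defined viability of HT-1080-NT cells. Activity was normalized to DMSO wells and cell-free media wells; concentration-response curves were fitted and assigned curve classes.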
KB-3-1 cytotox – kills parental KB-3-1 adenocarcinoma cells; AID 1347075; 400,000 compounds, 1.4% hits; Potency, µM (series often up to 46.1 µM), usual class: cytotoxic; KB-3-1 viability, CellTiter-Glo ATP luminescence, 72 h; note: nearly all actives have a fitted effect of over 60% in size
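Parental KB-3-1 viability, qHTS format: 72 h compound exposure, 37 °C; CellTiter-Glo; media-only wells and DMSO plates as controls; concentration-effect fits on corrected data.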
DT40 TDP1 CPT – growth inhibition of DT40 Tdp1-/-;hTDP1 cells with camptothecin (screen for TDP1 inhibitors); chicken DT40 Tdp1-/-;hTDP1 cells + 20 nM CPT, ATP luminescence, 48 h; AID 686979; Potency, µM (doses to about 46.2 µM), inactives show at the top dose activity change, negative = growth inhibition, usual class: inhibitors; 420,000 compounds, 12% hits; note: nearly all actives have a fitted effect of over 55% in size
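Chicken DT40 Tdp1-/- cells complemented with human TDP1, 400 cells/well, exposed to compounds plus 20 nM camptothecin for at least 48 h at 37 C; viability read as ATP content by CellTiter-Glo luminescence.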
HT1080 IDH1KD tx – toxicity to HT-1080 IDH1 knockdown cells (counter line) | HT-1080 IDH1 knockdown viability, ATP luminescence, 48 h | Potency, µM (titrated, usually from 46.1 µM), for the others: top-dose activity, negative = toxicity, hits mostly cytotoxic | 360,000 compounds, 2% hits | AID 686971;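 note: 0% = DMSO wells and -100% = cell-free medium wells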
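CellTiter-Glo luminescence after 48 h compound exposure at 37 degrees C of IDH1-knockdown HT-1080 cells in 5% FBS RPMI. %Activity scaled between DMSO wells and cell-free media wells, with curves fitted and assigned curve classes.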
Numbers without * were called inactive. Calls come from the whole dose curve; as a rule, active = well fitted curve in the direction sought with a large enough effect; inconclusive = small, poorly fitted or top-dose-only effect, or another doubt; inactive = no such curve, though single readings can be large; an effect the other way counts as inactive or inconclusive. Unless noted, % is set by controls: 0 for no effect and ±100 for the full control effect; potency is the fitted concentration of half-maximal effect.

`COC(=O)C[C@@H]1C[C@H]2c3cc(N(C)C)ccc3O[C@H]2[C@H](CO)O1` gave TDP1 cell noCPT 4%, KB-V1 MDR tox inactive, HT1080-NT tox 6%, KB-3-1 cytotox inactive, DT40 TDP1 CPT -22% and HT1080 IDH1KD tx 8%.
For CSc1cccc(NS(=O)(=O)c2ccc(-c3coc(C)n3)cc2)c1 the results were TDP1 cell noCPT 15µM*, KB-V1 MDR tox inactive, HT1080-NT tox -1%, KB-3-1 cytotox inconclusive, DT40 TDP1 CPT inconclusive and HT1080 IDH1KD tx -27%.
`CCCCN(CCCC)C(=O)CN(C)S(=O)(=O)c1ccc2c(c1)c(=O)n(C)c(=O)n2C` gave TDP1 cell noCPT inconclusive, KB-V1 MDR tox inactive, KB-3-1 cytotox inactive and DT40 TDP1 CPT 23µM*.
Screening C=Cc1ccc(Cn2c(C)c(C(=O)NCc3ccc4c(c3)OCO4)sc2=O)cc1 returned TDP1 cell noCPT inconclusive, KB-V1 MDR tox inconclusive, HT1080-NT tox -15%, KB-3-1 cytotox inconclusive, DT40 TDP1 CPT inconclusive and HT1080 IDH1KD tx -17%.
For COc1ccccc1-c1c(C)oc2cc(OC(=O)c3ccco3)ccc2c1=O the results were TDP1 cell noCPT inconclusive, KB-V1 MDR tox inconclusive, HT1080-NT tox 0%, KB-3-1 cytotox inconclusive, DT40 TDP1 CPT inconclusive and HT1080 IDH1KD tx 1%.
O=C(Nc1ccc2c(c1)OCCO2)C(c1ccnc2ccccc12)n1c(=O)c(-c2ccco2)nc2ccccc21 (stereo not drawn) was read as TDP1 cell noCPT 15µM*, KB-V1 MDR tox inactive, HT1080-NT tox 8%, KB-3-1 cytotox inactive, DT40 TDP1 CPT 7.3µM* and HT1080 IDH1KD tx 0%.
`COc1ccccc1C(=O)C1CCCN(C(=O)CCC(=O)c2ccccc2)C1` (stereo not drawn) gave TDP1 cell noCPT 29µM*, KB-V1 MDR tox inconclusive, HT1080-NT tox 4%, KB-3-1 cytotox inactive, DT40 TDP1 CPT 10µM* and HT1080 IDH1KD tx 2%.
`O=[N+]([O-])c1cccc(S(=O)(=O)Nc2ccc(Cc3ccncc3)cc2)c1` gave TDP1 cell noCPT inconclusive, KB-V1 MDR tox 16µM*, HT1080-NT tox 9%, KB-3-1 cytotox inactive, DT40 TDP1 CPT inconclusive and HT1080 IDH1KD tx -4%.
For CCN1CCCc2cc(CN(CCN3CCOCC3)C(=S)Nc3cccc(Cl)c3)ccc21 the results were TDP1 cell noCPT 13µM*, KB-V1 MDR tox inactive, HT1080-NT tox -7%, KB-3-1 cytotox inactive, DT40 TDP1 CPT 16µM* and HT1080 IDH1KD tx -21%.
Screening Cc1nc(=S)n(-c2ccccc2)[nH]1 returned TDP1 cell noCPT 5%, KB-V1 MDR tox inactive, HT1080-NT tox 0%, KB-3-1 cytotox inactive, DT40 TDP1 CPT -1% and HT1080 IDH1KD tx 0%.
Cc1ccc(CN2CCCn3nc(C(=O)NCC(C)c4ccccc4)cc3C2=O)cc1 (stereo not drawn) was read as TDP1 cell noCPT 16µM*, KB-V1 MDR tox inactive, KB-3-1 cytotox inactive and DT40 TDP1 CPT inconclusive.
`CN(C)c1ccc(C(CNS(=O)(=O)c2ccc(Br)cc2)N2CCOCC2)cc1` (stereo not drawn) gave TDP1 cell noCPT inconclusive, KB-V1 MDR tox inactive, KB-3-1 cytotox inactive and DT40 TDP1 CPT inconclusive.
For Cc1ccc(CCNC(=O)c2ccc(Nc3nc4ccccc4n4nnnc34)cc2)cc1 the results were TDP1 cell noCPT 18µM*, KB-V1 MDR tox inactive, KB-3-1 cytotox inactive and DT40 TDP1 CPT inconclusive.
CC(=O)c1ccc(-c2nnc(CCC(=O)N3CCCC(C(=O)CC(C)C)C3)o2)s1 (stereo not drawn) was read as TDP1 cell noCPT inconclusive, KB-V1 MDR tox inactive, HT1080-NT tox 6%, KB-3-1 cytotox inactive, DT40 TDP1 CPT 13µM* and HT1080 IDH1KD tx 10%.
O=C(NCCc1ccc2c(c1)OCCO2)c1cc(F)cc(F)c1 was read as TDP1 cell noCPT 16µM*, KB-V1 MDR tox 12µM*, HT1080-NT tox -23%, KB-3-1 cytotox inconclusive, DT40 TDP1 CPT 21µM* and HT1080 IDH1KD tx -19%.
Screening CCCCN(CCCC)S(=O)(=O)c1ccc(NC(=O)c2c(-c3ccccc3)noc2C)cc1 returned TDP1 cell noCPT 29µM*, KB-V1 MDR tox inconclusive, KB-3-1 cytotox inactive and DT40 TDP1 CPT 21µM*.
For CC(C)CCn1c(=O)c2ccccc2n2c(CCl)nnc12 the results were TDP1 cell noCPT 23µM*, KB-V1 MDR tox inactive, HT1080-NT tox 18µM*, KB-3-1 cytotox inconclusive, DT40 TDP1 CPT inconclusive and HT1080 IDH1KD tx inconclusive.
Screening Cc1ccc(NCCC(=O)c2cccc([N+](=O)[O-])c2)c(C)c1 returned TDP1 cell noCPT 10µM*, KB-V1 MDR tox inactive, HT1080-NT tox inconclusive, KB-3-1 cytotox inactive, DT40 TDP1 CPT 8.2µM* and HT1080 IDH1KD tx inconclusive.
`O=C(O)c1cc(NC(=O)c2cccc(F)c2)cc(NC(=O)c2cccc(F)c2)c1` gave TDP1 cell noCPT -13%, KB-V1 MDR tox inactive, HT1080-NT tox 22%, KB-3-1 cytotox inactive, DT40 TDP1 CPT 4% and HT1080 IDH1KD tx 17%.
For COc1ccc(-c2nc(Cn3c(SCc4cccc(F)c4)nc4ccncc43)c(C)o2)cc1OC the results were TDP1 cell noCPT inconclusive, KB-V1 MDR tox inactive, HT1080-NT tox -24%, KB-3-1 cytotox inactive, DT40 TDP1 CPT inconclusive and HT1080 IDH1KD tx -7%.
For Cc1ccc(C(=O)Nc2cccnc2)cc1Cl the results were TDP1 cell noCPT -23%, KB-V1 MDR tox inactive, HT1080-NT tox 3%, KB-3-1 cytotox inactive, DT40 TDP1 CPT inconclusive and HT1080 IDH1KD tx 19%.
Screening Cc1ccc(S(=O)(=O)NCCc2csc3nc(-c4ccccc4C)nn23)cc1 returned TDP1 cell noCPT inconclusive, KB-V1 MDR tox inactive, KB-3-1 cytotox inactive and DT40 TDP1 CPT -23%.
CC(C)Cn1cc(NC(=O)NCc2cccc(Cl)c2)c2ccccc2c1=O was read as TDP1 cell noCPT inconclusive, KB-V1 MDR tox inactive, KB-3-1 cytotox inactive and DT40 TDP1 CPT 26µM*.
